Assay outcomes (PubChem BioAssay)
NS1 function inh: inhibitors of influenza NS1 protein function | 0.4% of 270,000 active | Potency, µM (series often up to 46.1 µM), inactives show at the highest dose activity, positive = more growth; calls by dose curve; note: potency is the fitted concentration of half-maximal effect; actives are rising curves; nearly all actives have a fitted effect of over 50% in size
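OD600 was taken as the measure of yeast growth restored by compound in an NS1-expressing S. cerevisiae strain. Cells had been washed out of glucose medium and diluted 1:100 into galactose -URA medium, pH 6.0.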
CHX counter: counter-screen for Shiga toxin inhibitors: cycloheximide protein synthesis inhibition; cell reporter, cycloheximide protein synthesis inhibition counterscreen; max response, %; 12% of 300,000 active; in the data active = max response mostly above about 13%, no sharp cut-off; inactive = mostly below about 14%; note: read at 38.3 µM for the half of the compounds with a filed dose; 0% is about no effect
Pf growth 48h: P. falciparum growth inhibition at 48 hours (one generation); P. falciparum luciferase growth in erythrocytes, 48 h; Potency, µM (doses to about 28.7 µM), inactives show at the top dose activity change, negative = inhibition, hits mostly inhibitors; 5.9% of 310,000 active; AID 504832; note: potency is the fitted concentration of half-maximal effect; % is set by controls: 0 for no effect and ±100 for the full control effect
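In quantitative HTS format, infected erythrocytes bearing luciferase-reporter parasites were treated for a single generation at 37 C. Luminescence after adding detection reagent served as the growth measure.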
Pf growth 96h: P. falciparum growth inhibition at 96 hours; P. falciparum luciferase reporter growth, 96 h; Potency, µM (top dose mostly 28.7 µM), inactives show at the highest dose activity change, negative = inhibition, actives largely listed as inhibitors; 6.9% of 320,000 active; note: potency is the fitted concentration of half-maximal effect; % is set by controls: 0 for no effect and ±100 for the full control effect
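Compounds incubated with erythrocytes infected by luciferase-expressing P. falciparum (2% hematocrit, 0.05% parasitemia final) for 96 hours, 37 C in 5% CO2. Growth inhibition scored as decreased luciferase luminescence.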
SARS PLP yeast: blocks SARS-CoV papain-like protease in a yeast assay; S. cerevisiae expressing SARS-CoV PLpro, growth rescue; Potency, µM (top dose mostly 32.9 µM), for the others: at the top dose activity, positive = growth rescue, hits mostly activators; 0.19% of 330,000 active; AID 485353; calls by dose curve; note: potency is the fitted concentration of half-maximal effect; 0% is about no effect; nearly all actives have a fitted effect of over 55% in size
Shiga inhibitor: Shiga toxin inhibition; Vero cells, Shiga toxin protein synthesis inhibition reporter; 9.2% of 290,000 active; AID 2315; inhibition, % at 38.7 µM; in the data active = inhibition mostly above about 28%, no sharp cut-off; inactive = mostly below about 43%; note: 0% is about no effect
An asterisk follows results filed as active; ? = inconclusive; . = no result shown. This is a sample that favours compounds with a hit; in the whole collection about 21% have one here. Unless noted, calls come from the whole dose curve; as a rule, active = well fitted inhibition curve with a large enough effect; inconclusive = small, poorly fitted or top-dose-only effect, or another doubt; inactive = no such curve, though single readings can be large or run the other way.

SMILES | NS1 function inh | CHX counter | Pf growth 48h | Pf growth 96h | SARS PLP yeast | Shiga inhibitor
O=C(c1ccccc1)c1ccc2nc(-c3ccco3)c(-c3ccco3)nc2c1 | 8% | 36* | -4% | 7% | -2% | 56*
COc1ccc(N2CCN(C3CCCN(C(=O)CSC)C3)CC2)cc1 (stereo not given) | -1% | -4 | 0% | 0% | -2% | .
COc1cccc(-c2nc(N)nc(SC)c2C#N)c1 | -3% | 14* | 16% | 35% | 0% | 31
CCn1cc(C(=O)NCc2cccs2)c(=O)c2cc(S(=O)(=O)N3CCOCC3)ccc21 | 2% | -2 | ? | ? | 4% | 9
Oc1ccccc1/C=N/n1c2ccccc2c2ccccc21 | 23% | 7 | ? | 2.6µM* | -2% | 27
CC(=Nc1ccc(O)cc1)c1sc2ccccc2c1O | -24% | 48* | 128% | 42% | -16% | 95*
O=C1NC(=O)/C(=C\c2ccc(Oc3ccc([N+](=O)[O-])cn3)cc2)S1 | -5% | 34* | 6% | -21% | 20% | 42*
COC(=O)C1=C(CN2CCCc3ccccc32)NC(=O)NC1c1ccc(F)cc1 (stereo not given) | -10% | 20 | 94% | -10% | -3% | 101*
COCCCNC(=O)CN(c1cc(C(F)(F)F)ccc1Cl)S(C)(=O)=O | 9% | 5 | 18% | 2% | 0% | 16
CCOC(=O)c1sc2c(c1C)C(c1cccs1)C1=C(CCCC1=O)N2 (stereo not given) | -12% | 3 | ? | 12µM* | 7% | -5
COc1ccccc1C(=O)NCCC(=O)NCCC12CC3CC(CC(C3)C1)C2 | 7% | 1 | 1% | -23% | -1% | -8
CNC(=O)CC1C(=O)N(c2ccc(OC)cc2)C(=S)N1NC(=O)c1cccc(F)c1 (stereo not given) | 2% | 10 | 11% | 42% | 0% | 6
CCOc1ccc(NC(=O)CCC(=O)N/N=C/c2ccc3c(c2)OCO3)cc1 | . | 23* | -7% | ? | 1% | 28
C=CCc1c(C)nc(SCc2ccccc2)[nH]c1=O | -13% | 16* | 10% | -4% | -2% | 18
CCC1CCC2(CC1)NC(=O)N(CC(=O)Nc1cccc(S(=O)(=O)N(C)c3ccccc3)c1)C2=O (stereo not given) | . | . | ? | ? | -4% | .
C=CCNC(=S)NNC(=O)c1ccc(OCCC)cc1 | 10% | 0 | 6% | ? | 23% | 16
c1csc(CNc2ncnc3nc[nH]c23)c1 | -62% | 16* | 9% | ? | 1% | 15
COc1ccccc1CNC(=O)CN(C)S(=O)(=O)c1ccc2c(c1)n(C)c(=O)c(=O)n2C | 3% | 2 | ? | ? | 0% | -4
COCCn1ccc2c(OCC(=O)Nc3cc(OC)ccc3OC)cccc2c1=O | . | . | 12µM* | ? | 2% | .
CCOC(=O)N1CCN(CC(=O)Nc2ccc([N+](=O)[O-])cc2C(=O)Nc2ccccc2F)CC1 | 25% | -1 | 12µM* | ? | -15% | -5
CC1C=CCC2C(=O)N(c3ccccc3OC(=O)c3ccco3)C(=O)C12 (stereo not given) | 2% | -2 | 40% | -9% | 0% | -35
CC(C)c1onc(C(=O)NCc2ccc(Cl)cc2)c1[N+](=O)[O-] | -4% | 1 | ? | -9% | -23% | -27
Brc1c(OCCOCCn2cncn2)ccc2ccccc12 | -47% | 20* | 71% | ? | -7% | 27*
CN(CC(=O)NCc1ccccn1)S(=O)(=O)c1ccccc1 | 1% | 13 | 1% | 11% | 10% | -3
CS(=O)c1ccccc1COC(=O)Nc1cccc(Cl)c1 (stereo not given) | -2% | -1 | 50% | -17% | 1% | -6
C=CCc1ccc(OCCCCCN2CCOCC2)c(OC)c1 | -15% | 0 | 52% | 7% | -2% | -14
Cc1c(C(=O)Nc2ccc(Br)cc2)cnn1C | -2% | 78* | 174% | 182% | -4% | 130*
COc1ccc(C(=O)Nc2ncccc2C)cc1S(=O)(=O)N1CCCc2ccccc21 | . | . | -14% | 23% | -1% | .
CC1(C)Cc2c(sc3nc(=S)[nH]c(N)c23)CO1 | ? | -3 | -40% | ? | 5% | -5
